MLLE-PAM2 inh – blocks PAM2 peptide binding to the PABP1 MLLE domain. P11940. GST-MLLE / FITC-PAM2 fluorescence polarization. inhibition, % at 20 µM. hit rate 0.36% among 360,000. AID 588489; in the data active = inhibition above about 35%, passing the limit was not always enough
PABP FP inh – blocks human PABP binding to poly(A) RNA. P11940. fluorescence polarization. calls only at 35 µM. hit rate 1% among 290,000;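 note: calls also rest on retests at 20 µM and on dose response follow-up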
EBV gp42 block – blocks Epstein-Barr virus glycoprotein 42 binding; Q1HVG2; Fluorescence polarization binding assay, mP read-out; inhibition, % (tested at 21.74 µM); hit rate 0.42% among 220,000; in the data active = inhibition above about 50%
Target sequence (Q1HVG2 whole entry, looked up): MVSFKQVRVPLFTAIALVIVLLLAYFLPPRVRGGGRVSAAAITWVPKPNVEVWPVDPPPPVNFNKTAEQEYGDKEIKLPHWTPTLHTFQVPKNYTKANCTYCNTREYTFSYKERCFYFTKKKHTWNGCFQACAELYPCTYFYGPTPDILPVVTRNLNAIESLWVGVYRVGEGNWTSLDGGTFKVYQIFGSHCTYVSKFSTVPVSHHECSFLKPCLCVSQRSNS
MEX-5 binding – C. elegans MEX-5 TCR-2 RNA binding activity; Q9XUB2; MEX-5/FITC-TCR2 RNA binding, fluorescence polarization; active compounds read low; activity score (negative = inhibition of binding), % at 10 µM; hit rate 0.38% among 300,000; AID 1832;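 active = inhibition past about -25% in most replicates, and total fluorescence under double the plate's negative control median, limit read from the data; inconclusive = replicates evenly split on the limit, or fluorescence at least double controls; inactive = too little inhibition in most replicates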
Target sequence (Q9XUB2 whole entry, looked up): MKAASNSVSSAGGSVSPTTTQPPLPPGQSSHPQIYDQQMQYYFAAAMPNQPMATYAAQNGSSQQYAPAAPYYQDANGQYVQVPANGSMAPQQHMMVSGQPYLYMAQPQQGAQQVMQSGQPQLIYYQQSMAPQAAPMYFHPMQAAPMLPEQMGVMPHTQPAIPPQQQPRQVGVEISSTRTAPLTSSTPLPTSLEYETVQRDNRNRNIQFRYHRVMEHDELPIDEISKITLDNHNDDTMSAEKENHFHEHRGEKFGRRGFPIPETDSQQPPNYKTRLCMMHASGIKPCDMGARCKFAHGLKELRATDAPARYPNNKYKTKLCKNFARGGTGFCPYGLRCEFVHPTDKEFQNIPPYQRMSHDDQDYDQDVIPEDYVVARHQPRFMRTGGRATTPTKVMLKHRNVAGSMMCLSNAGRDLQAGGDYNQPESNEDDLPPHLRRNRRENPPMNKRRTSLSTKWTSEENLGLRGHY
eIF4H FP inh – inhibitors of RNA binding by human eIF4H; inhibition, % at 35 µM; eIF4H fluorescence polarization binding assay; hit rate 0.94% among 290,000;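 note: calls also rest on retests at 20 µM and on dose response follow-up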
Large screens that a line does not name were inactive. An excerpt weighted towards active compounds, which were near 1.8% of everything screened. Unless noted, the rule behind the calls is not given here.

CCN(CC)Cc1cc(O)c(CN(CC)CC)cc1O	MLLE-PAM2 inh 74, MEX-5 binding -39, eIF4H FP inh inconclusive
Cc1ccc(S(=O)(=O)/C(C#N)=C/c2c(N3CCOCC3)nc3c(C)cccn3c2=O)cc1	PABP FP inh inconclusive, eIF4H FP inh inconclusive
N#Cc1ccsc1NC(=O)CN1CCN(c2ccc(O)cc2)CC1	eIF4H FP inh 98
Cn1ncc2c(NNC(=O)Cc3ccccc3)ncnc21	MEX-5 binding -34.7
O=C(NC(=S)N1CCCc2ccccc21)c1ccc(Br)cc1	MLLE-PAM2 inh 47
CC(=O)Nc1nc2n(n1)C(c1ccc(F)cc1)C=C(c1ccccc1)N2 (stereo not drawn)	none
O=C(Cc1ccc(F)cc1)N1CCN=C1SCc1ccc([N+](=O)[O-])cc1	MLLE-PAM2 inh 38
CCOC(=O)c1cc(-c2ccccc2)sc1NC(=S)Nc1cc(C)ccn1	MEX-5 binding -57
CS(=O)(=O)Nc1nc2n(n1)C(c1ccccc1)C=C(c1ccc(Br)cc1)N2 (stereo not drawn)	PABP FP inh active, EBV gp42 block 58.0, MEX-5 binding -68.8, eIF4H FP inh 76.3
CC(=O)c1cc2cccc(OC3(C)CCN(Cc4ccc(-c5ccccn5)cc4)C3)c2o1 (stereo not drawn)	none (no result: PABP FP inh, EBV gp42 block, MEX-5 binding, eIF4H FP inh)
Nc1ccc(S(=O)(=O)c2ccc(N3CCOCC3)c(N)c2)cc1	none (no result: PABP FP inh, EBV gp42 block, MEX-5 binding, eIF4H FP inh)
Cc1cc2cc(NC(=O)c3ccco3)ccc2[nH]1	none
COC(=O)c1ccc2nc(-c3cccc(Cl)c3)c(Cc3ccsc3)n2c1	none (no result: PABP FP inh, EBV gp42 block, MEX-5 binding, eIF4H FP inh)
COc1ccc(NC(=O)CSc2nnc3n2CCCCC3)cc1S(=O)(=O)N(C)C	none (no result: PABP FP inh, EBV gp42 block, MEX-5 binding, eIF4H FP inh)
CCOC(=O)C1=CCN(S(=O)(=O)c2ccc(C)cc2)C1c1cccc(F)c1 (stereo not drawn)	none (no result: PABP FP inh, EBV gp42 block, MEX-5 binding, eIF4H FP inh)
Brc1cccc(-c2nc3c4ccccc4ccn3c2Cc2ccsc2)c1	none (no result: PABP FP inh, EBV gp42 block, MEX-5 binding, eIF4H FP inh)
CSC1=NCCN1C(=O)Cc1ccc(F)cc1	none
CSc1ccc(C2C(C(=O)c3ccco3)=C(O)C(=O)N2c2nnc(SC)s2)cc1 (stereo not drawn)	PABP FP inh inconclusive, MEX-5 binding -59, eIF4H FP inh inconclusive (no result: EBV gp42 block)
Cc1noc(C)c1C(=O)N(C)C[C@@H]1OCc2ccccc2-c2c(n(C)c3ccccc23)C(=O)N([C@H](C)CO)C[C@H]1C	none (no result: PABP FP inh, EBV gp42 block, MEX-5 binding, eIF4H FP inh)
Cc1ccc(C(NC(=O)C2CCCCC2)c2c(O)ccc3ccccc23)cc1 (stereo not drawn)	EBV gp42 block 59.8
COc1ccc(S(=O)(=O)Nc2ccc(O)c3ccccc23)cc1	MLLE-PAM2 inh 38
CCNC(=O)C1CCCN(C(=O)c2cccc(OC(F)(F)F)c2)CC1 (stereo not drawn)	none (no result: PABP FP inh, EBV gp42 block, MEX-5 binding, eIF4H FP inh)
O=[N+]([O-])c1cc2oc3c(c2c(C=NCc2ccccc2)c1O)CCCC3	PABP FP inh active, eIF4H FP inh 76.5
CCOC(=O)N1CCC(Nc2nc3ccccc3n3nnnc23)CC1	PABP FP inh active, eIF4H FP inh inconclusive
C[C@@H]1CN([C@@H](C)CO)S(=O)(=O)c2ccc(Br)cc2O[C@H]1CN(C)C(=O)c1cccc(F)c1	none (no result: PABP FP inh, EBV gp42 block, MEX-5 binding, eIF4H FP inh)
COc1ccc(Cc2c(-c3ccc(C)cc3)nc3cc(C)c(Br)c(C)n23)c(C)c1	none (no result: PABP FP inh, EBV gp42 block, MEX-5 binding, eIF4H FP inh)
COc1ccc(C(=O)OCC(=O)c2ccc(C3CCCCC3)cc2)cc1	none
Cc1cc(C(=O)COC(=O)c2ccc(O)cc2)c(C)n1Cc1ccco1	PABP FP inh active, eIF4H FP inh 74
Cc1ccc(-c2cc(C(=O)N/N=C/c3ccc([N+](=O)[O-])o3)c3ccccc3n2)o1	PABP FP inh active, eIF4H FP inh 76 (no result: EBV gp42 block, MEX-5 binding)
Cc1cc(O)ccc1Nc1nc2ccccc2nc1Nc1ccc(O)cc1C	PABP FP inh active, eIF4H FP inh 24
O=C(/C(=C(\[O-])c1ccccc1)[n+]1ccc2ccccc2c1)c1ccc([N+](=O)[O-])cc1	none
O=c1cc(-c2ccccc2)nc2cc(-c3ccco3)[nH]n12	none
Cc1cccc2cc(/C=C3\N=C(c4ccccc4)OC3=O)c(N3CCOCC3)nc12	EBV gp42 block 135
Brc1ccc(Nc2nc3ccccc3n3nnnc23)cc1	PABP FP inh active, eIF4H FP inh 79 (no result: MLLE-PAM2 inh)
Cc1ccc(-n2[nH]c(C)c(C=Nc3ccc4[nH]c(=O)[nH]c4c3)c2=O)cc1	none
CCOC(=O)c1cnc(-n2[nH]c(C)cc2=O)[nH]c1=O	PABP FP inh active, eIF4H FP inh 100
O=C(CSc1ccccn1)Nc1cccc2ccccc12	PABP FP inh active, eIF4H FP inh 1.8
OCCN(CCO)c1ncnc2c1sc1nc(N3CCOCC3)c3c(c12)CCCC3	none
COc1cccc(NC(=S)N(CCCN2CCCC2)Cc2ccco2)c1	eIF4H FP inh active
Cc1c2cc(O)c(=O)cc-2oc2cc(O)c(O)cc12	EBV gp42 block 129, MEX-5 binding inconclusive
N#Cc1c(C(F)(F)F)cc(-c2ccccc2)nc1SCC(=O)Nc1sc2c(c1C#N)CCC2	PABP FP inh active
O=C(NCc1ccccc1)c1ccc2nccnc2c1	none
O=C(N/N=C/c1ccc(F)cc1)c1cc(-c2ccco2)nc2ccccc12	PABP FP inh active, EBV gp42 block 82.9, eIF4H FP inh 89.8
CCCn1c(C)cc(-c2csc(N)n2)c1C	eIF4H FP inh 122
CC1CCN(c2ccc(NC(=O)c3ccc([N+](=O)[O-])o3)cc2)CC1	none (no result: PABP FP inh, EBV gp42 block, eIF4H FP inh)
COc1cccc(-c2cnc(C(O)c3cc(C)c(OC)c(C)c3)[nH]2)c1 (stereo not drawn)	none (no result: PABP FP inh, EBV gp42 block, MEX-5 binding, eIF4H FP inh)
CCOc1ccc(CC(=O)N2CCN=C2SCc2ccc([N+](=O)[O-])cc2)cc1	PABP FP inh active, eIF4H FP inh active
CCN(CC)c1ccc2cc(S(=O)(=O)c3ccc(Cl)cc3)c(=O)oc2c1	EBV gp42 block 159, eIF4H FP inh inconclusive
Cn1cnc(S(=O)(=O)N2CCCCC2c2cc(C(=O)Nc3cccc4c3CCCC4)no2)c1 (stereo not drawn)	none (no result: PABP FP inh, EBV gp42 block, MEX-5 binding, eIF4H FP inh)
O=C1NN(c2ccccc2)C(=O)/C1=C/c1ccc(-c2ccc(C(=O)O)cc2)o1	PABP FP inh active, eIF4H FP inh 68 (no result: EBV gp42 block)
Cc1noc(C)c1-c1ccc(C(=O)NCCC(F)(F)F)c2occc12	none (no result: PABP FP inh, EBV gp42 block, MEX-5 binding, eIF4H FP inh)
O=C(Nc1nc2n(n1)C(c1ccccc1)C=C(c1ccccc1)N2)c1ccco1 (stereo not drawn)	none
Cc1cccc(NC(=O)CCS(=O)(=O)c2ccc3c(c2)NC(=O)CS3)n1	PABP FP inh active (no result: EBV gp42 block)
CCN1CCN(c2c(/C=C3\SC(=S)N(Cc4ccco4)C3=O)c(C)c(C#N)c(=O)n2C)CC1	PABP FP inh active, eIF4H FP inh inconclusive
COc1ccc(C(=O)/C=C/c2ccc(N3CCCCC3)c([N+](=O)[O-])c2)c(OC)c1	MEX-5 binding inconclusive
C/C=C\C(=O)Nc1cccc(C2=NOC3(C2)C[C@H](C(N)=O)N(C(=O)/C=C/CC)C3)c1 (stereo partly drawn)	none
NC(=O)C[n+]1cccc2ccccc21	PABP FP inh inconclusive, MEX-5 binding -35.9, eIF4H FP inh inconclusive
O=C(Nc1ccc2[nH]c3c(c2c1)CCCC3)c1ccco1	EBV gp42 block 68
Cc1sc(/C=C2\C(=O)ON=C2c2ccccc2)cc1Br	MEX-5 binding -31 (no result: MLLE-PAM2 inh)
OC[C@@H]1CN(Cc2ccc(Cl)cc2)C[C@H](n2cnc3c(Nc4ccccc4)ncnc32)O1	none (no result: PABP FP inh, EBV gp42 block, MEX-5 binding, eIF4H FP inh)
